sPLA2-III inh = Blocks human group III sPLA2 activity; 370,000 tested, 0.56% active; Q9NZ20; QFRET BODIPY PC-A2 liposome hydrolysis, fluorescence; inhibition, % at 12.2 µM;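 active = inhibition above mean plus 3 SD of compounds lying within the high and low control bounds, cut at about 19% in these data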;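 also: 0% = median of test compound wells and 100% = no enzyme DMSO wells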
MOR-DOR ag = OPRM1-OPRD1 heterodimerization agonism | activation, % at 9.3 µM | 340,000 tested, 0.3% active | cells, luminescence; in the data active = activation above about 18%;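 also: 0% = vehicle-treated cells and 100% = reference agonist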
HTR5A ag = activates human HTR5A in OPRM1-OPRD1 agonist counter-screen; P47898; AID 504692; 340,000 tested, 0.61% active; activation, % at 9.3 µM; HTR5A agonist assay, luminescence, cell-based; in the data active = activation mostly above about 9.5%, no sharp cut-off; inactive = mostly below about 7.6%;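 also: 0% = cells with vehicle only and 100% = reference agonist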
Target sequence (P47898 whole entry, looked up): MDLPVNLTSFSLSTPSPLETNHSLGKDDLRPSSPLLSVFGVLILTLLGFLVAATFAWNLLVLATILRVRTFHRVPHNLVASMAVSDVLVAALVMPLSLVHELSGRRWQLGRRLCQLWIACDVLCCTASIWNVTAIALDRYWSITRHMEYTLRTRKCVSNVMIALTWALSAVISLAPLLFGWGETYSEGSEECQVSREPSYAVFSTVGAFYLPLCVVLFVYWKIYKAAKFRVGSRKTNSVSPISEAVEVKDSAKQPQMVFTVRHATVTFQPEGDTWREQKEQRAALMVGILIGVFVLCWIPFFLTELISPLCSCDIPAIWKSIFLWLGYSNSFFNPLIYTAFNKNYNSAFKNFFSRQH
OPRM1-OPRD1 inv = inverse agonists of human mu-delta opioid receptor heterodimerization | P35372+P41143 | cell-based MOR-DOR heterodimer luminescence, inverse agonism | inhibition, % at 9.3 µM | 340,000 tested, 0.21% active; in the data active = inhibition above about 22%, passing the limit was not always enough;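 also: 0% = cells with DMSO and 100% = wells without cells with DMSO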
HTR5A inv ag = HTR5A inverse agonism, opioid heterodimer counter-screen; P47898; HTR5A cell line, luminescence; inhibition, % at 9.3 µM; 340,000 tested, 0.083% active; AID 504634; in the data active = inhibition mostly above about 23%, no sharp cut-off; inactive = mostly below about 18%;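 also: 0% = cells with DMSO and 100% = no-cell wells with DMSO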
m5-HT2A agonist = activates the mouse 5-HT2A serotonin receptor; P35363; CHO-K1 mHTR2A beta-arrestin complementation, luminescence; percent of 30 µM serotonin response; activation, % at 7.6 µM; 360,000 tested, 0.66% active;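 active = activation above a run cutoff, the mean activation of all tested compounds plus 3 SD, cut at about 14% in these data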;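 also: 0% = plate median of compound wells and 100% = 30 µM serotonin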
OPRM1 ag = activates human mu opioid receptor in HTR2A counterscreen. activation, % at 9.3 µM. U2OS OPRM1 beta-arrestin PathHunter, luminescence; DMSO 0%, DAMGO 9.3 µM 100%. AID 624380. 2,300 tested, 5.3% active. shares compounds with m5-HT2A agonist;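 active = mean activation above the mean of DMSO-only wells plus 3 SD, cut at about 0.5% in these data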
m5-HT2A ag conf = mouse HTR2A agonism confirmed. 2,300 tested, 19% active. shares compounds with m5-HT2A agonist. activation, % at 7.6 µM. CHO-K1 PathHunter beta-arrestin recruitment, luminescence; DMSO 0%, 30 µM serotonin 100%;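 active = mean activation across triplicates above the hit threshold derived in the original primary screen, cut at about 15% in these data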
Numbers without * were called inactive; . = no result given. An excerpt weighted towards active compounds, which were near 2.2% of everything screened.

SMILES	sPLA2-III inh	MOR-DOR ag	HTR5A ag	OPRM1-OPRD1 inv	HTR5A inv ag	m5-HT2A agonist	OPRM1 ag	m5-HT2A ag conf
C=CCN1C(=O)[C@H](CC(=O)NCC2CCCCC2)[C@@]2(C(=O)OCC)CCCC=C12	5	.	.	.	.	.	.	.
CCC(=O)Nc1c(C(=O)N2CCN(c3ccccn3)CC2)cnn1-c1ccc(Cl)cc1	2	0	4	3	6	2	.	.
CC(O)(c1ccc(F)c(F)c1)c1nc(-c2ccncc2)cs1 (stereo not given)	3	.	.	.	.	-2	.	.
CCn1c(=O)n(CC(=O)N2CCOCC2)c(=O)c2ccccc21	3	.	.	.	.	.	.	.
Cc1cc(N2CCOCC2)nc2ccc(NC(=S)N3CCN(c4ccccc4)CC3)cc12	1	0	10	-2	11	-7	.	.
c1ccc(-c2c[nH]c3cccc(-c4cc5ccccc5o4)c23)cc1	-21	.	.	.	.	.	.	.
COc1ccc2c(c1)CN1C(=O)N(C3CCCC3)S(=O)(=O)CC21 (stereo not given)	2	.	.	.	.	.	.	.
Clc1c(-c2nnc3n2CCCCC3)sc2ccccc12	-8	0	-2	1	7	-1	.	.
O=C(CCc1ccccc1)NC1CCSC1=O (stereo not given)	1	0	4	3	-28	2	.	.
CCc1nn2c(=O)cc(COC(=O)c3cc(Cl)c(OC)c(OC)c3)nc2s1	-4	-3	-1	10	5	17*	0	-3
COc1ccc(C(=O)NNC(=S)NC(=O)c2cc(-c3ccccc3)nc3ccccc23)cc1	-3	2	-2	-9	21	7	.	.
COc1ccc(-n2ncc3c(=O)n(CC(=O)N(C(C)C)C(C)C)cnc32)cc1	3	-3	1	13	-5	37*	-1	-4
O=C(NC(=S)Nc1ccc(Cl)cc1)c1ccccc1	11	-2	-3	9	11	11	.	.
Cc1cccc(CCNC(=O)C2CCCN(S(=O)(=O)c3cnc[nH]3)C2)c1 (stereo not given)	-7	0	-2	2	7	15*	-1	-5
COC(=O)[C@H]1C[C@H](OC(=O)Nc2c(C)noc2C)[C@@]2(O)CN(S(=O)(=O)c3ccc(C)cc3)CC2[C@H]1C(=O)OC (stereo not given in full)	8	.	.	.	.	16*	0	-2
Cc1ccccc1N1CC(C(=O)N2CCc3ccccc32)CC1=O (stereo not given)	5	2	-2	-11	-1	17*	-1	-2
CCOC(=O)C1(C)CCN1C(=O)c1ccc(SC(F)(F)F)cc1 (stereo not given)	-3	.	.	.	.	16*	-1	-6
CCOc1ccc(NC2c3ccccc3C(=O)N2Cc2ccco2)cc1 (stereo not given)	3	6	-2	-33	-18	38*	0	-4
CC(C)N1CCCCC(NC(=O)c2ccc(Br)cc2)C1=O (stereo not given)	6	.	.	.	.	.	.	.
COc1ccc(Nc2nnc(-c3ccc(O)cc3)c3ccccc23)cc1	-15	-2	-1	12	3	30*	0	6
Nn1c(SCC(=O)Nc2ccc(C(=O)O)cc2)nnc1-c1ccco1	-2	.	.	.	.	.	.	.
CCOC(=O)C1CCN(Cc2ccc(OC)cc2OC)CC1	2	0	3	-1	-10	2	.	.
COc1cc(-c2nc3cnccn3c2Nc2ccc3c(c2)OCCO3)ccc1O	-6	-1	10	5	-26	1	.	.
O=C(COc1ccccc1)NC1CCSC1=O (stereo not given)	-2	-4	-11	20	2	21*	-1	-3
O=C(NCc1ccc2c(c1)OCO2)c1cc(-c2ccccc2Cl)on1	-11	0	0	-2	-15	2	.	.
SMILES	sPLA2-III inh	MOR-DOR ag	HTR5A ag	OPRM1-OPRD1 inv	HTR5A inv ag	m5-HT2A agonist	OPRM1 ag	m5-HT2A ag conf
COc1ccccc1CNC(=O)C[C@H]1CC[C@@H]2[C@H](COC[C@H](O)CN2Cc2ccc3c(c2)OCO3)O1	-3	.	.	.	.	25*	-1	1
CC(C)C[C@@H]1COc2cc(Br)ccc2S(=O)(=O)N1Cc1cn(Cc2ccccc2)nn1	9	.	.	.	.	.	.	.
O=C(CN1C(=O)c2cccnc2Oc2ccc(Cl)cc21)Nc1ccccc1F	-5	-2	3	10	-8	19*	0	3
Cc1ccc(/C=N/c2sc3c(c2C#N)CCCCC3)o1	13	-2	0	10	10	16*	0	16*
CCC1=C(OC(=O)N(CC)CC)N2C(=O)OC(=NCC3CC3)[C@]2(C)[C@H]2C1=CC[C@H]1C(=O)N(CC)C(=O)[C@H]12	4	-2	1	13	-15	16*	0	0
COc1ccc(NC(=O)c2ccc(NC(=O)CCS(=O)(=O)c3cccs3)cc2)cc1	-4	2	2	-12	-6	-1	.	.
CC(=O)c1ccc(NCCCN2CCC(C(O)(c3ccccc3)c3ccccc3)CC2)cc1	-20	.	.	.	.	.	.	.
CC(=O)C1=C(C)N(Cc2ccc(F)cc2)C(=S)NC1c1ccc(Br)cc1 (stereo not given)	-1	.	.	.	.	.	.	.
Cc1ccc(N=C2C(=O)Nc3ccc(Br)cc32)cc1	4	-5	-2	24	6	7	.	.
Nc1c(C(=O)Nc2ccc3c(c2)OCCO3)nnn1Cc1ccccc1Cl	2	1	12	-5	-29	18*	0	4
CCOc1ccc(S(=O)(=O)N(C)CC(=O)NCc2ccccn2)cc1	0	-1	1	7	-4	-2	.	.
COc1ccc(NC(=O)C2CC3C=CC2C3)c([N+](=O)[O-])c1 (stereo not given)	16	-1	3	5	-13	15*	0	1
CCc1ccc(CN(C(=O)c2oc3ccccc3c2C)C2CCS(=O)(=O)C2)cc1 (stereo not given)	-12	1	4	-9	-11	15*	0	-3
COC(C(=O)NNS(=O)(=O)c1ccccc1[N+](=O)[O-])c1ccccc1 (stereo not given)	9	-3	-1	18	-16	18*	0	-1
COc1ccccc1CN1CC(C(=O)NCc2cc(C)on2)CCC1=O (stereo not given)	6	-3	4	15	-14	16*	0	2
COC(=O)c1cccc(NC(=O)c2ccco2)c1	-3	0	6	2	-17	2	.	.
O=C(c1ccccc1F)N1CCN(Cc2nc3sc4c(c3c(=O)[nH]2)CCCC4)CC1	-12	-1	0	7	6	16*	-1	-4
O=C1C2CCCN2C(=O)N1CCCCN1CCN(c2ccccc2)CC1 (stereo not given)	18	-2	0	13	-7	15*	-1	47*

Compound activity from PubChem.
